Several values for one entry are separate records, joined by “and”; a condition that tells them apart may be missing. Equal values may be shown once. Out of some 220,000 compounds screened, about 2,000 (0.91%) were called active. Another 2% or so got no clear call; they are omitted. No stated cut-off is given here; in the data, inconclusive means inhibition above about 80% without an active follow-up result; inactive means below that; test concentration not stated here. Not all results are given here. Measured potencies and affinities stand elsewhere.

A short description of this assay: M. tuberculosis H37Rv growth inhibitors, H37Rv strain (AID 1626).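 Further: bacteria incubated seven days before Alamar blue readout; 0% = bacteria only wells and 100% = bacteria with antibiotic wells.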 The following applies: active compounds read high, concentration not given here.
Turning to `Cn1c(SCC(=O)N/N=C/c2cccnc2)nnc1-c1ccccc1`, the inhibition (commonly the drop in the measured response relative to a control, in per cent) is -5.36% (inactive).
As for `Cc1ccc(C(=O)OCC(=O)NC(C)C)cc1S(=O)(=O)N1CCOCC1`, the inhibition is -1.79% (inactive).
The value for `CN(Cc1ccccc1)S(=O)(=O)c1ccc(NC(=S)NC(=O)C(C)(C)C)cc1` was 9.18% (inactive); that for `COc1cc(CN2CCCC(C(=O)c3ccc4c5c(cccc35)CC4)C2)cc(OC)c1O` (stereo not drawn) was -1.67% (inactive); that for `CC(C)c1[nH]nc2c1C(c1ccco1)C(C#N)=C(N)O2` (stereo not drawn) was -5.64% (inactive).
The result for `O=C1CC(C(=O)O)C2(CCCC2)O1` (stereo not drawn) reads 9.23% (inactive).
The value for `Cc1ccc(N(CC(=O)NC2CCCC2)C(=O)CCCC(=O)Nc2ccccn2)cc1C` was 10% (inactive); that for `Clc1ccccc1Sc1ccc(-c2ccccn2)s1` was -5.02% (inactive).
On to `O=C(O)c1cnc(-c2ccccc2)nc1Sc1ccccc1Cl`, for which the inhibition was 1.01% (inactive).
The value for `COc1ccccc1Sc1nc(-c2ccccc2)ncc1OC` was -2.36% (inactive); that for `COc1cnc(-c2ccccn2)nc1NC(C)C` was 75.4% (inactive).
`CC12CN3CC(C)(CN(C1)C3c1cccnc1)C2=O` (stereo not drawn): the inhibition is -0.26% (inactive).
The value for `O=C(NC(=S)NCCN1CCOCC1)c1ccccc1` was -16.1% (inactive); that for `CCOC(=O)C1CCCN(C(=O)c2ccc([N+](=O)[O-])c(C)c2)C1` (stereo not drawn) was -2.07% (inactive).
The value for `CCOC(=O)C1CCCN(c2cc(NCCCO)c([N+](=O)[O-])c3nonc23)C1` (stereo not drawn) was 1.76% (inactive); that for `Cc1n[nH]c(=O)n1-c1ccc(OCc2ccccc2)cc1` was -0.14% (inactive).
The result for `Cc1cc(-c2nnc(SCC(=O)c3ccc(F)cc3)o2)no1` reads 3.52% (inactive).
Take `Fc1ccccc1-c1nc(N2CCCCC2)c2ccccc2n1`: the inhibition is 7.2% (inactive).
As for `c1ccc2c(N3CCOCC3)nc(-c3ccncc3)nc2c1`, the inhibition was -3.11% (inactive).
The value for `c1cncc(-c2nc(N3CCOCC3)c3ccccc3n2)c1` was -2.03% (inactive); that for `CCN1CCN(c2nc(-c3ccccn3)nc3ccccc23)CC1` was -2.25% (inactive).
The result for `CN1CCN(c2nc(-c3ccccn3)nc3ccccc23)CC1` reads 10.9% (inactive).
The result for `c1ccc2c(N3CCCCCC3)nc(-c3ccncc3)nc2c1` reads 37% (inactive); that for `CCn1cc(C(=O)N2CCN(c3ccc([N+](=O)[O-])cc3)CC2)c(=O)c2ccc(C)nc21`, 6.57% (inactive).
Consider `O=S(=O)(O)c1nc2ccccc2[nH]1`, for which the inhibition was -0.16% (inactive).
The value for `Cc1cc(=O)[nH]c(N/N=C/c2cc(C)n(-c3ccccc3)c2C)n1` was -2.65% (inactive); that for `S=C(Nc1ccc(Cl)cc1)NC1CC2CCCC(C1)N2C1CC1` (stereo not drawn) was -1.32% (inactive).
The value for `Cc1ccc(-n2c(C(C)n3nc(C)c([N+](=O)[O-])c3C)n[nH]c2=S)cc1` (stereo not drawn) was 3.01% (inactive).
As to `Cc1ccc(C(=O)CSC2=NC(N)=C(C#N)C3(CCCCC3)C2C(N)=O)cc1` (stereo not drawn), the inhibition is -12.2% (inactive).
`Fc1c(F)c(C(F)(F)F)c(F)c(F)c1N1CCN(c2ccc3nnc(C(F)(F)F)n3n2)CC1`: the inhibition is 8.98% (inactive).
The value for `FC(F)(F)c1nnc2ccc(N3CCCC3)nn12` was -2.32% (inactive); that for `COc1ccc(NC(=O)COc2ncnc3ccccc23)cc1S(=O)(=O)N1CCOCC1` was -8.54% (inactive).
Take `CCCc1[nH]n(-c2nc3ccccc3s2)c(=O)c1C=NCCCOC`: the inhibition is -3.55% (inactive).
`Cc1ccc(C)c(C(=O)Nc2cc(C)nn2-c2nc(C)cc(C)n2)c1`: the inhibition is 22% (inactive).
The result for `Cc1cc(Nc2ccccc2)n(-c2ccccc2)n1` reads 1.16% (inactive); that for `CC(=O)Nc1cc(C)nn1-c1nc(C)cc(C)n1`, 3.43% (inactive).
The value for `Cc1cc(Nc2ccccc2)n(-c2ccc(Br)cc2)n1` was -7.48% (inactive).
The result for `CNc1cc(C)nc(-n2nc(C)cc2C)n1` reads 13% (inactive).
On to `COc1ccc(Nc2cc(C)nc(N3CCOCC3)n2)cc1`, for which the inhibition is 10.4% (inactive).
In the case of `O=C(c1ccc(Cl)nc1)N1CCN(S(=O)(=O)c2ccc(Cl)cc2)CC1`, the inhibition is 5.1% (inactive).
As for `Cc1ccc(/C=C(/C#N)C(=O)NC(C)c2ccccc2)o1` (stereo not drawn), the inhibition is 5.5% (inactive).
The value for `CCCC(c1nnnn1C(C)(C)CC)N1CCN(C2CCCC2)CC1` (stereo not drawn) was 3.73% (inactive).
The result for `CC(=O)Nc1ccccc1C(=O)C(=O)Nc1ccc(C(=O)N2CCOCC2)cc1` reads -0.85% (inactive); that for `Cc1ccc(C2C(C(=O)c3sc(C)nc3C)=C(O)C(=O)N2CCN(C)C)o1` (stereo not drawn), -6.12% (inactive); that for `COc1ccc(S(=O)(=O)Nc2ccc(N3CCOCC3)cc2)cc1[N+](=O)[O-]`, -1.81% (inactive).
The result for `COC(CNc1cc(=O)oc2ccccc12)OC` reads 3.54% (inactive); that for `O=C(COC(=O)CC1CC2CCC1C2)Nc1c(F)cccc1F` (stereo not drawn), -6.22% (inactive); that for `CCN(CC)CCNC(=O)C(=O)Nc1ccc(C(=O)OC)cc1`, 0.58% (inactive).
Consider `CCOC(=O)c1ccc(NC(=O)C(=O)NCCc2ccc(OC)cc2)cc1`, for which the inhibition is 2.35% (inactive).
The result for `CCCCOC(=O)c1ccc(NC(=O)C(=O)NCc2ccco2)cc1` reads 5.24% (inactive); that for `CCOC(=O)c1ccc(NC(=S)NCc2cccnc2)cc1`, -9.64% (inactive).
`CCCCOC(=O)c1ccc(NC(=O)c2c(OC)cccc2OC)cc1`: the inhibition was -7.36% (inactive).
The result for `CCCCNc1ccc(C(=O)OCCN(C)C)cc1` reads 5.64% (inactive); that for `CCCCOC(=O)c1ccc(NC(C)=O)cc1`, 58.3% (inactive).
As for `CCN(CC)CCNC(=O)c1ccc(NC(C)=O)cc1`, the inhibition was -2.03% (inactive) and 6.46% (inactive).
The value for `CCOc1cc(CNc2ccc(N(C)C)cc2)cc(Br)c1OCC(=O)NC(C)(C)C` was 13.9% (inactive); that for `O=C(Cn1nnc2ccccc21)OCc1ccccc1` was 3.11% (inactive).
Take `CC(C(=O)Nc1ccc(C(=O)O)cc1)N1C(=O)c2ccccc2C1=O` (stereo not drawn): the inhibition was 2.02% (inactive).
The value for `CC1C(=O)NN=C1C(=O)N/N=C/c1ccco1` (stereo not drawn) was 4.15% (inactive); that for `N/C(CN1CCCC1=O)=N\OC(=O)c1ccccc1Cl` was -4.21% (inactive).
Consider `CC(C)(C)C(=O)Nc1ccc(N=Nc2ccccc2)cc1`, for which the inhibition was 1.74% (inactive).
The value for `COc1ccc(C2=NOC(C)(c3nnc(-c4ccncc4)o3)C2)cc1` (stereo not drawn) was 3.27% (inactive); that for `O=C(c1csc2c1CCCC2)N1CCCCC1` was -7.91% (inactive).
